Measurements as given in PubChem BioAssay AID1159568 (Broad Institute, 2015).
Results with a measured potency or affinity are listed apart. Records with an inconclusive call do not appear. Activity calls are given as the source filed them.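 The calls were made as follows: active = signal loss with an EC50 at or below twice the highest valid dose for that sample; inconclusive = flat curve with 30 to 70% inhibition, or poor fit; inactive = the rest.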

experiment: P. falciparum Dd2 growth inhibitors, dose response, SYBR Green, dry powder samples, set 9 (AID 1159568); conditions: P. falciparum Dd2 in erythrocytes, 72 h; series mostly up to 19.5 µM; activity change, negative = inhibition: at the top concentration

Activity change, negative = inhibition, inactive:
C[C@H]1CN([C@@H](C)CO)C(=O)CCCn2cc(nn2)CO[C@H]1CN(C)C(=O)Nc1cccc2ccccc12 0.508%
COc1cccc(NC(=O)N[C@@H]2CC[C@H](CC(=O)N3CCN(C)CC3)O[C@@H]2CO)c1 3.98%
COc1ccc(CNC(=O)C[C@H]2CC[C@@H](NC(=O)CN(C)C)[C@H](CO)O2)cc1 -8.93%
COCC(=O)N1C[C@H](C)[C@@H](OC)CN(C)C(=O)c2ccc(NC(=O)Nc3cccc(F)c3)cc2OC[C@@H]1C 4.93% [at 6.8 µM]
COc1ccc(NC(=O)N(C)C[C@H]2Oc3ccc(NC(=O)CCN4CCOCC4)cc3C(=O)N([C@H](C)CO)C[C@@H]2C)cc1 -2.62%
CC(C)[C@@H]1COCc2cnnn2CCC[C@H](C)C(=O)N1 0.842%
Cc1noc(C)c1S(=O)(=O)N(C)C[C@H]1OCc2cn(nn2)CCCC(=O)N([C@@H](C)CO)C[C@@H]1C -9.44%
O=C(NCc1ccc2c(c1)OCO2)[C@@H]1[C@@H](CO)[C@@H]2Cn3c(cccc3=O)[C@H]1N2Cc1cncnc1 2.33%
